Experimental data published in PubChem BioAssay (EPA / NIEHS).
Inconclusive results are not listed. Activity calls are given as the source filed them. How the source made its calls: active means hit-call score of the fitted dose curve at least 0.9, where 1 is the maximum; inconclusive means response in the unintended direction; inactive means score below 0.9.

Experiment: ACEA_ER_AUC_viability: ACEA Biosciences xCELLigence Real-Time Cell Analysis on Estrogen Receptor Agonism for Viability (AID 2283782);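 further: continuous compound exposure with impedance area under curve over 80 h; hit means loss of impedance signal meaning reduced cell growth or viability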
Outline: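 T-47D; phenol red-free RPMI1640 + 10% CS-FBS; 8 conc., 1:4 serial, max 100 uM final, ≤0.5% DMSO; n = 2; continuous exposure; impedance monitored to 80 h post-dose; AUC vs DMSO.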

Compound	outcome	AC50
O=S(=O)(O)CC(O)CCl (stereo unspecified)	inactive	–
Nc1ccc(N=Nc2ccccc2)c(N)n1	inactive	–
Cc1cc(C)c(C)c(O)c1	inactive	–
CC(C)CC(O)Cc1ccccc1 (stereo unspecified)	inactive	–
Cn1c(=O)[nH]c2ncn(C)c2c1=O	inactive	–
CC(=O)C=CC1C(C)=CCC(C)C1(C)C (stereo unspecified)	inactive	–
CCCCCCCC(C)=O	inactive	–
C=C(C)CCO	–	65.9 µM (active)
CC(=O)OC1C2(C)CCC(C2)C1(C)C (stereo unspecified)	inactive	–
C=C(C)c1cccc(C(C)(C)N=C=O)c1	inactive	–
CC(C)=CCCC(C)C=O (stereo unspecified)	–	11.9 µM (active)
S=C(NC1CCCCC1)NC1CCCCC1	inactive	–
NC(=O)c1ccccc1O	inactive	–
OCCCS	–	44.4 µM (active)
Nc1ccc(N)c(Cl)c1	–	67.8 µM (active)
O=C(Nc1ccccc1SSc1ccccc1NC(=O)c1ccccc1)c1ccccc1	–	77.7 µM (active)
CC(C)C(=O)C(C)C	–	19.7 µM (active)
COC(=O)c1sccc1S(N)(=O)=O	inactive	–

Compound	outcome	AC50
Cc1cc(C)c(C)cc1C	inactive	–
CC(CC=O)CCCC(C)(C)O (stereo unspecified)	inactive	–
O=c1n(CCO)c(=O)n(CCO)c(=O)n1CCO	inactive	–
O=CC1CC1	–	65 µM (active)
C=CCCCCCCCCC(=O)OCCCC	–	50 µM (active)
O=C1CC2CC1C1CCCC21 (stereo unspecified)	inactive	–
O=C1CCCCCCCCCCC(=O)OCCO1	–	68.3 µM (active)
CCCCCCCCCCc1ccccc1	–	26.2 µM (active)
CCC(Cc1ccccc1)(C(=O)c1ccc(N2CCOCC2)cc1)N(C)C (stereo unspecified)	–	88.7 µM (active)
CC(C)CCCC(C)CC=O (stereo unspecified)	inactive	–
CN(C)c1ccc(N=Nc2ccccc2C(=O)O)cc1	–	11.8 µM (active)
CC1OC1C1CCC2(C)OC2C1 (stereo unspecified)	inactive	–
c1ccc2c(c1)ccc1ncccc12	inactive	–
O=P(O)(O)Oc1ccccc1	–	50 µM (active)
CC(C)c1ccc2c(C(C)C)cc(C(C)C)c(S(=O)(=O)O)c2c1	inactive	–
COC(=O)/C=C\C(=O)O	inactive	–
CCCCCCC(O)CO (stereo unspecified)	–	40 µM (active)
CC=CCO	inactive	–
